In PubChem BioAssay (EPA / NIEHS):
Results filed as inconclusive are left out. Some structures have more than one record in an assay (separate samples or runs), and their calls can disagree. The source made the active and inactive calls. The calls were made as follows, unless noted: active = hit-call score of the fitted dose curve at least 0.9, where 1 is the maximum; inactive = score below 0.9.

Key:
[1] = biological target: Estrogen receptor (Homo sapiens) (UniProt P03372); assay: CCTE_Deisenroth_AIME_384WELL_LUC_Active: CCTE's 384-well Estrogen Receptor Transactivation Assay with AIME metabolic competence (ERTA luciferase; metabolism positive), Deisenroth Lab (AID 2284030; active = hit-call score of the fitted dose curve at least 0.9, where 1 is the maximum)
Method in brief: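 Chemicals (10-point, 0.002-200 uM) were first incubated 2 hours with alginate-immobilized induced male Sprague Dawley rat liver S9. The conditioned medium was then applied to VM7Luc4E2 cells for 24 hours, with ER luciferase induction read by luminescence relative to 17beta-estradiol.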

[2] = CCTE_Deisenroth_AIME_384WELL_CTox_Active: Cytotoxicity Assessment (CTOX) in CCTE's 384-well Estrogen Receptor Transactivation Assay with AIME metabolic competence (metabolism positive), Deisenroth Lab (AID 2284037; active = hit-call score of the fitted dose curve at least 0.9, where 1 is the maximum;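 also: chemicals first conditioned 2 h by alginate-bound induced rat liver S9 before cells; activity means signal loss indicating cell death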)
Method in brief: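 Chemicals pre-incubated 2 hours with alginate-immobilised phenobarbital/beta-naphthoflavone-induced male Sprague Dawley rat liver S9, then conditioned medium applied 24 hour to VM7Luc4E2 cells. Viability by fluorogenic protease substrate; 10-point series 0.002 - 200 uM.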

[3] = biological target: Estrogen receptor (Homo sapiens) (UniProt P03372); assay: CCTE_Deisenroth_AIME_384WELL_LUC_Inactive: CCTE's 384-well Estrogen Receptor Transactivation Assay without AIME metabolic competence (ERTA luciferase; metabolism negative), Deisenroth Lab (AID 2284038; active = hit-call score of the fitted dose curve at least 0.9, where 1 is the maximum;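 also: VM7Luc4E2 breast cells given medium preincubated 2 h with S9-free microspheres; hits raise estrogen receptor luciferase signal so potencies reflect agonists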)
Method in brief: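 VM7Luc4E2 ER transactivation, luciferase bioluminescence after 24 h, using medium pre-incubated 2 h with S9-free alginate microspheres. Concentrations 0.002–200 uM; gain of signal fitted relative to 17beta-estradiol.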

[4] = biological target: Estrogen receptor (Homo sapiens) (UniProt P03372); assay: CCTE_Deisenroth_AIME_384WELL_LUC_Shift: CCTE's 384-well Estrogen Receptor Transactivation Assay with AIME metabolic competence data shift (ERTA luciferase; difference in metabolism positive and negative), Deisenroth Lab (AID 2284041);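 also: shift is response with S9 minus without S9 so positive means metabolism raised ER signal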
Method in brief: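 Chemicals (0.002–200 uM, 10 points) pre-incubated 2 h with alginate-encapsulated induced male Sprague Dawley rat liver S9 or S9-free, then medium applied 24 h to VM7Luc4E2 cells; luciferase. Endpoint is per-concentration difference, S9-positive minus negative.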

[5] = CCTE_Deisenroth_AIME_384WELL_CTox_Inactive: Cytotoxicity Assessment (CTOX) in CCTE's 384-well Estrogen Receptor Transactivation Assay without AIME metabolic competence (metabolism negative), Deisenroth Lab (AID 2284039; active = hit-call score of the fitted dose curve at least 0.9, where 1 is the maximum;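 also: cell viability via live-cell protease substrate cleaved to fluorescent probe; cells exposed 24 h to medium preincubated 2 h with alginate-water beads without S9; loss of fluorescence signal means loss of viability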)
Method in brief: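 VM7Luc4E2 cells, metabolism-negative arm: test chemicals (0.002–200 uM, 10 points) pre-incubated 2 h with alginate-water microspheres, then medium transferred to cells for 24 h. Viability read as protease-substrate cleavage to fluorescent probe; loss-of-signal, bidirectional fitting.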

[6] = CCTE_Shafer_MEA_dev_firing_rate_mean: CCTE's Neural Network Formation Assay for Mean Firing Rate, Shafer Lab (AID 2284031);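 as to AC50: curve fitted for loss of firing so AC50 reflects decreased mean firing rate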
Method in brief: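 Steps: seed rat cortical cells (1.5 x 10^5/well) with laminin on PEI-coated MEA; dose day 0; record DIV 5/7/9/12, full media and compound exchange after DIV 5 and 9 recordings; compute well-mean firing rate AUC.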

[7] = CCTE_Shafer_MEA_dev_per_burst_spike_percent: CCTE's Neural Network Formation Assay for Percent of Spikes in a Burst, Shafer Lab (AID 2284032);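 as to AC50: fitted as a decrease in burst spike percentage below DMSO baseline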
Method in brief: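 Value is trapezoidal AUC over recordings on days 5, 7, 9 and 12 of the well-mean fraction of spikes falling in single-electrode bursts; rat cortical cultures exposed continuously from plating, treatment renewed DIV 5 and 9, fitted downward against DMSO.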

[8] = CCTE_Shafer_MEA_dev_active_electrodes_number: CCTE's Neural Network Formation Assay for Number of Active Electrodes, Shafer Lab (AID 2284040; active = hit-call score of the fitted dose curve at least 0.9, where 1 is the maximum;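 as to AC50: potency for loss of active electrodes versus DMSO so lower counts are hits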)
Method in brief: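 Counts electrodes per well firing at least 5 spikes/min, recorded on days 5, 7, 9 and 12 in rat cortical cultures dosed continuously from plating (treatment refreshed DIV 5, 9). Value is the area under the curve over recordings, fitted downward relative to DMSO.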

[9] = CCTE_Shafer_MEA_dev_burst_rate: CCTE's Neural Network Formation Assay for Burst Rate, Shafer Lab (AID 2284042);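 as to AC50: potency for loss of burst rate below DMSO control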
Method in brief: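 Primary rat cortical neurons on PEI-coated 48-well MEA plates (laminin added with cells at plating) (16 electrodes/well), exposed from plating to day 12, dosing renewed at DIV 5 and 9. Burst rate averaged over active electrodes, recorded DIV 5, 7, 9, 12, summarized as AUC; loss versus DMSO.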

[10] = CCTE_Shafer_MEA_dev_bursting_electrodes_number: CCTE's Neural Network Formation Assay for Number of Bursting Electrodes, Shafer Lab (AID 2284043; active = hit-call score of the fitted dose curve at least 0.9, where 1 is the maximum;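 also: potency is for loss of bursting electrodes relative to DMSO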)
Method in brief: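 Rat cortical primary neurons, 48-well MEA, 16 electrodes/well; dosing DIV 0–12, re-dosed with full media change DIV 5, 9. Recordings DIV 5/7/9/12, AxIS adaptive spike detector; bursting electrode = ≥1 burst/2 min. AUC across days; loss of signal vs DMSO.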

[11] = CCTE_Shafer_MEA_dev_per_burst_interspike_interval: CCTE's Neural Network Formation Assay for Burst Interspike Interval, Shafer Lab (AID 2284044);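 as to AC50: potency for a decrease of within-burst interspike interval below DMSO level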
Method in brief: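 Primary rat cortical neurons on 48-well MEA plates, exposed from day 0 through day 12, treatment renewed at DIV 5 and 9. Within-burst interspike interval recorded days 5, 7, 9, 12, well-averaged, summarised as AUC; negative fit versus DMSO.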

[12] = CCTE_Shafer_MEA_dev_burst_duration_mean: CCTE's Neural Network Formation Assay for Mean Burst Duration, Shafer Lab (AID 2284045);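 as to AC50: curve fitted for loss meaning shorter burst duration than DMSO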
Method in brief: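 Rat cortical cultures, 1.5 x 10^5 cells/well with laminin drop; continuous dosing days 0–12, media plus treatment refreshed DIV 5, 9. AxIS adaptive spike detection; mean single-electrode burst duration, AUC over four recordings, negative direction vs DMSO.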

[13] = CCTE_Shafer_MEA_dev_interburst_interval_mean: CCTE's Neural Network Formation Assay for Mean Interburst Interval, Shafer Lab (AID 2284046);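 also: well-mean interburst interval of bursting electrodes as AUC over four recording days; curve fitted for decrease in interburst interval relative to DMSO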
Method in brief: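 Recordings on days 5, 7, 9 and 12 give well-mean interburst interval across actively bursting electrodes, summarized as area under the curve. Cultures: rat cortical neurons, continuous exposure from day 0, compound renewed at feeds; decrease analyzed versus DMSO.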

[14] = CCTE_Shafer_MEA_dev_inter_network_spike_interval_mean: CCTE's Neural Network Formation Assay for Mean Inter-network Spike Interval, Shafer Lab (AID 2284047);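 as to AC50: potency for a decrease in mean inter-network spike interval below DMSO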
Method in brief: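 Primary rat cortical neurons on 16-electrode MEA wells, exposed from plating day 0 through DIV 12, compound renewed at DIV 5 and 9 media changes. Mean interval between network-spike peaks recorded DIV 5, 7, 9, 12; collapsed as trapezoidal AUC, fitted downward versus DMSO.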

[15] = CCTE_Shafer_MEA_dev_network_spike_number: CCTE's Neural Network Formation Assay for Number of Network Spikes, Shafer Lab (AID 2284048);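 also: synchronized bursts across electrodes counted on days 5 7 9 12 and integrated as AUC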;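 as to AC50: fit as a loss of signal meaning fewer network spikes than DMSO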
Method in brief: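 Rat cortical primary cultures on 48-well MEA (16 electrodes/well); continuous exposure DIV 0–12, full medium and treatment exchange DIV 5, 9. Readout: network spike count, AxIS adaptive detection, recordings DIV 5/7/9/12 collapsed to AUC; loss-of-signal fit, DMSO baseline.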

[16] = CCTE_Shafer_MEA_dev_network_spike_peak: CCTE's Neural Network Formation Assay for Mean Number of Electrodes in Network Spike, Shafer Lab (AID 2284049);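 as to AC50: fitted for loss of signal meaning fewer electrodes in network spikes than DMSO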
Method in brief: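 Network-spike peak electrode count from recordings on days 5, 7, 9 and 12 was combined as trapezoidal area under the curve. Rat cortical cultures were treated continuously from plating, with compound renewed at each feed (DIV 5, 9); fits versus DMSO.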

[17] = CCTE_Shafer_MEA_dev_spike_duration_mean: CCTE's Neural Network Formation Assay for Mean Spike Duration, Shafer Lab (AID 2284051);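 also: mean network spike duration pooled as area under curve over DIV 5 to 12 recordings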;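 as to AC50: potency for a decrease in mean network spike duration versus DMSO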
Method in brief: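 Primary rat cortical neurons on 16-electrode MEA wells (PEI-coated, laminin in plating drop), exposed from plating through DIV 12 with compound renewed at DIV 5 and 9. Mean network-spike duration recorded DIV 5, 7, 9, 12; trapezoidal AUC across days, DMSO baseline.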

[18] = CCTE_Shafer_MEA_dev_network_spike_duration_std: CCTE's Neural Network Formation Assay for Standard Deviation of Network Spike Duration, Shafer Lab (AID 2284052);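 also: area under curve of spike duration SD across recording days 5 to 12; hits are decreases in network spike duration SD versus DMSO vehicle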
Method in brief: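 Primary rat cortical neurons on PEI-coated 16-electrode MEA wells, exposed from plating day 0 through day 12 with compound renewed at DIV 5 and 9. Network spike duration SD recorded on days 5, 7, 9, 12, collapsed as trapezoidal AUC; loss-of-signal fit versus DMSO.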

[19] = CCTE_Deisenroth_AIME_96WELL_CTox_Inactive: Cytotoxicity Assessment (CTOX) in CCTE's 96-well Estrogen Receptor Transactivation Assay without AIME metabolic competence (metabolism negative), Deisenroth Lab (AID 2284029; active = hit-call score of the fitted dose curve at least 0.9, where 1 is the maximum)
Method in brief: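 Metabolism-negative mode: alginate-water lids without rat S9, 2 h pre-incubation of 10-point series (0.002 - 200 uM). Conditioned medium on VM7Luc4E2 cells 24 h; loss of fluorescent live-cell protease signal marks cytotoxicity.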

Measured: AC50

Chain of Estrogen receptor (Homo sapiens) (P03372 whole entry, looked up): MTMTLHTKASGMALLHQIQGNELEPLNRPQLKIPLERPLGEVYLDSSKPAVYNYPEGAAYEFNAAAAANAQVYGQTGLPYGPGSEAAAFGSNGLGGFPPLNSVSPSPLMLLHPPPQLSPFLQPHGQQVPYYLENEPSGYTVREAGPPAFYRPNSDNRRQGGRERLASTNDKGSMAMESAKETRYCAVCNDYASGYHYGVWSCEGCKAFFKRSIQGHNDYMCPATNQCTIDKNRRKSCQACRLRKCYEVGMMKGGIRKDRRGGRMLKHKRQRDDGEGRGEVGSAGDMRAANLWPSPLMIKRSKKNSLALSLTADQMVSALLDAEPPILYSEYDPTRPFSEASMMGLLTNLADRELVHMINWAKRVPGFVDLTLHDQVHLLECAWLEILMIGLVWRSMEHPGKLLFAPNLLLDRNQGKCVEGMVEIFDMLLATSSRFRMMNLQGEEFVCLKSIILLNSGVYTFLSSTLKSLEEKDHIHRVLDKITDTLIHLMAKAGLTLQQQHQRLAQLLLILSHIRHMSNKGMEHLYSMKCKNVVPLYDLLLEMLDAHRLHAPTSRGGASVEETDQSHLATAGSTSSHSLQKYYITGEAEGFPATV

COc1cc(C=O)ccc1O
inactive: [1] | [2] | [3] | [4]

CCCCCCCCCCCCCCCCCC(=O)O
inactive: [1] | [2] | [3] | [5] | [4]

Cc1cc(=O)[nH]c(=S)[nH]1
active: [10] 10 µM
not listed: [19]
inactive: all other assays above

Cc1cccc([N+](=O)[O-])c1C
inactive: [1] | [2] | [3] | [5] | [4]

CC1(C)NC(=O)NC1=O
inactive: [1] | [2] | [3] | [5] | [4]

O=c1[nH]cc(F)c(=O)[nH]1
active: [6] 4.24 µM | [7] 1.47 µM | [8] 2.59 µM | [9] 1.58 µM | [10] 1.39 µM | [13] 2.82 µM | [15] 0.974 µM | [16] 1.2 µM | [17] 1.52 µM | [18] 2.01 µM
inactive: [1] | [3] | [5] | [4] | [11] | [12] | [14]

CC(=O)Oc1ccccc1C(=O)O
active: [12] 26.2 µM | [14] 0.0242 µM | [18] 0.0101 µM
inactive: [1] | [6] | [7] | [3] | [8] | [4] | [9] | [11] | [12] | [13] | [14] | [15] | [16] | [17] | [18]

NCCO
inactive: [1] | [2] | [3] | [5] | [4]

CCCc1cc(=O)[nH]c(=S)[nH]1
active: [7] 22.9 µM | [8] 22.9 µM | [10] 23.2 µM | [11] 11.7 µM | [16] 23 µM | [17] 20.7 µM
inactive: [1] | [6] | [7] | [2] | [3] | [5] | [8] | [4] | [9] | [11] | [12] | [13] | [14] | [15] | [16] | [17] | [18]

COc1cc(/C=C/C(=O)CC(=O)/C=C/c2ccc(O)c(OC)c2)ccc1O
active: [19] 93.8 µM

O=c1c(O)c(-c2ccc(O)c(O)c2)oc2cc(O)cc(O)c12
active: [1] 21.2 µM | [3] 139 µM | [5] 54.5 µM | [4] 13.5 µM
inactive: [2]

Cc1ccc(N(C)C)cc1
inactive: [1] | [2] | [3] | [5] | [4]

COc1cccc2c1C(=O)c1c(O)c3c(c(O)c1C2=O)C[C@@](O)(C(=O)CO)C[C@@H]3O[C@H]1C[C@H](N)[C@H](O)[C@H](C)O1
active: [19] 68.2 µM

COCCOCCOC
inactive: [1] | [2] | [3] | [5] | [4]

Cc1cccc(C)c1O
inactive: [1] | [2] | [3] | [5] | [4]

CN1CCCC1=O
inactive: [1] | [2] | [3] | [5] | [4]

Cc1ccc(C)c(O)c1C
inactive: [1] | [2] | [3] | [5] | [4]

CCCCOC(=O)CCCCCCCCC(=O)OCCCC
inactive: [1] | [2] | [3] | [5] | [4]
